Test results taken from the supplement of paper PMC12067093, “Discovery and optimisation of a covalent ligand for TRIM25 and its application to targeted protein ubiquitination” (Chemical Science, 2025).
About 21,000 targets were measured; listed, in parts, are those with the largest changes and a random draw of the rest.

Compound: Cc1cc(ccc1-c1ccccc1)C(=O)N1CCCN(CC1)C(=O)CCl [compound 10]
Experiment: probe-labelled cysteine peptide fold change vs DMSO (competition) (log2 fold change); higher = less target engagement (more negative = stronger competition)
Details: THP-1, incubation time: 4 h
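Also: competitive profiling in live THP-1 cells: cysteine peptides tagged with an iodoacetamide desthiobiotin (IA-DTB) probe, intensity after compound treatment relative to DMSO-treated cells.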

Chain of UniProt Q8IY92 (Q8IY92 whole entry, looked up): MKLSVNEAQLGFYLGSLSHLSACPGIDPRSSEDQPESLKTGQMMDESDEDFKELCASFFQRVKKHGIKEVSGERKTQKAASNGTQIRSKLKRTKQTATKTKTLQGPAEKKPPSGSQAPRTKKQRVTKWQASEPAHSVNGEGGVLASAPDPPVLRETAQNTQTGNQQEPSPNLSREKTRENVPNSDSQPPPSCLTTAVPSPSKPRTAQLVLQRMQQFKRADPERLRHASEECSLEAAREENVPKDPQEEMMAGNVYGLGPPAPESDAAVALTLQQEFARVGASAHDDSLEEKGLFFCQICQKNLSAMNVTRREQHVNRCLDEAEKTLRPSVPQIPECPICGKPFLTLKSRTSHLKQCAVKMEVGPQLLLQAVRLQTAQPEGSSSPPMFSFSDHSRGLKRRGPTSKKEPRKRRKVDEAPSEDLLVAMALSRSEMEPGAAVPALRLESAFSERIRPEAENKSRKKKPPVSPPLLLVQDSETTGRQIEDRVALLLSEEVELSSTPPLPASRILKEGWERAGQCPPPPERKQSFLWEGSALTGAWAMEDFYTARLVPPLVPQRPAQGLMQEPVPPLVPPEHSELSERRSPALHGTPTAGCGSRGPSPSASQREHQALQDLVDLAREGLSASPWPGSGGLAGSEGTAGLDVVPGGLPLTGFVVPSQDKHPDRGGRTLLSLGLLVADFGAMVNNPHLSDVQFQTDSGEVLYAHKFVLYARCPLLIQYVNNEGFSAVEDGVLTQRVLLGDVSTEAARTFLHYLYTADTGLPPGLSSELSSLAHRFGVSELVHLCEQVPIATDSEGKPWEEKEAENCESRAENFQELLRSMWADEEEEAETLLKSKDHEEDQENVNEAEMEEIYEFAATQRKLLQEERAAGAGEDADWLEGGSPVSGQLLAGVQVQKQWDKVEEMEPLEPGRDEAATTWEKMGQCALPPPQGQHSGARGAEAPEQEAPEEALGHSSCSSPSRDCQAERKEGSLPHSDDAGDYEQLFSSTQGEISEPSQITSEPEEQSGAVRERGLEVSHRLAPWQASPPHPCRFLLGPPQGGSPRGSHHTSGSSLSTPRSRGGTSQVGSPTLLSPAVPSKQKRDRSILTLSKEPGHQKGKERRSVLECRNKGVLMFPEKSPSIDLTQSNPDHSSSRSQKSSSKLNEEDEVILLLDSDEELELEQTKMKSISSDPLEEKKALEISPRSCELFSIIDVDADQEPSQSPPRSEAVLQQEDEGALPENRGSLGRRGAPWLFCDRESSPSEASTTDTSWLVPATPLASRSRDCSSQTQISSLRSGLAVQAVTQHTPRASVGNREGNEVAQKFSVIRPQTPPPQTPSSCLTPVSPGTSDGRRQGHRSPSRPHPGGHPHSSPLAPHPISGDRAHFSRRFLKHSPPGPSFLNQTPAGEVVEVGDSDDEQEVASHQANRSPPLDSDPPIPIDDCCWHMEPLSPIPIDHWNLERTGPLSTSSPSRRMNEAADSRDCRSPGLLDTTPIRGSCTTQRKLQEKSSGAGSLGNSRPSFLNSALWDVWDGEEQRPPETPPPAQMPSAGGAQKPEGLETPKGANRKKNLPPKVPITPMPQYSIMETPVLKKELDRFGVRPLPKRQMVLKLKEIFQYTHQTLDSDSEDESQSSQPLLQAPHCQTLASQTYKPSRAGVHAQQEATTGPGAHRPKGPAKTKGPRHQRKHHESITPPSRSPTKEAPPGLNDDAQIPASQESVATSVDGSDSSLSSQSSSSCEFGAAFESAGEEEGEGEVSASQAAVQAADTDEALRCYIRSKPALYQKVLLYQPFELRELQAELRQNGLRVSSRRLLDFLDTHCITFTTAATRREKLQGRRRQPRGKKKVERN
Chain of UniProt Q9H3S1 (Q9H3S1 whole entry, looked up): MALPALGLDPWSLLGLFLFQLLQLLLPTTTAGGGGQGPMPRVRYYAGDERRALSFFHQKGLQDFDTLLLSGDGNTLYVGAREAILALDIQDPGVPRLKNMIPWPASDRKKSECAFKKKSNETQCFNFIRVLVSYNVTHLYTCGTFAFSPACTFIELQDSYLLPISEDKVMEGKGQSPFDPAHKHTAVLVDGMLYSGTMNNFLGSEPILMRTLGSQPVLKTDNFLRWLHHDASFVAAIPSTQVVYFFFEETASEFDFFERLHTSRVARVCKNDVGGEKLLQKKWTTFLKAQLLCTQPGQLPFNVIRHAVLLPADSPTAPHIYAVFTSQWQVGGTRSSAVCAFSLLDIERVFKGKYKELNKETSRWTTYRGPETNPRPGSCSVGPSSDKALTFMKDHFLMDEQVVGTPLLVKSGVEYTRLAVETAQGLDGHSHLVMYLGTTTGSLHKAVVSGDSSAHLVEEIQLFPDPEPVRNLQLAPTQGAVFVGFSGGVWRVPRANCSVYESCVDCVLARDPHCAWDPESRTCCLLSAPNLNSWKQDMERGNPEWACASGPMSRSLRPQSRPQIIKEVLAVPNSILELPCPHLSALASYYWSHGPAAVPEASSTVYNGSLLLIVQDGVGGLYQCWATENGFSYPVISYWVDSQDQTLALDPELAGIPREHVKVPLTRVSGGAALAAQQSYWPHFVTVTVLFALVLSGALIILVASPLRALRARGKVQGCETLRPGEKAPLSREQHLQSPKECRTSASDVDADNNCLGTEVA
Chain of UniProt Q14151 (Q14151 whole entry, looked up): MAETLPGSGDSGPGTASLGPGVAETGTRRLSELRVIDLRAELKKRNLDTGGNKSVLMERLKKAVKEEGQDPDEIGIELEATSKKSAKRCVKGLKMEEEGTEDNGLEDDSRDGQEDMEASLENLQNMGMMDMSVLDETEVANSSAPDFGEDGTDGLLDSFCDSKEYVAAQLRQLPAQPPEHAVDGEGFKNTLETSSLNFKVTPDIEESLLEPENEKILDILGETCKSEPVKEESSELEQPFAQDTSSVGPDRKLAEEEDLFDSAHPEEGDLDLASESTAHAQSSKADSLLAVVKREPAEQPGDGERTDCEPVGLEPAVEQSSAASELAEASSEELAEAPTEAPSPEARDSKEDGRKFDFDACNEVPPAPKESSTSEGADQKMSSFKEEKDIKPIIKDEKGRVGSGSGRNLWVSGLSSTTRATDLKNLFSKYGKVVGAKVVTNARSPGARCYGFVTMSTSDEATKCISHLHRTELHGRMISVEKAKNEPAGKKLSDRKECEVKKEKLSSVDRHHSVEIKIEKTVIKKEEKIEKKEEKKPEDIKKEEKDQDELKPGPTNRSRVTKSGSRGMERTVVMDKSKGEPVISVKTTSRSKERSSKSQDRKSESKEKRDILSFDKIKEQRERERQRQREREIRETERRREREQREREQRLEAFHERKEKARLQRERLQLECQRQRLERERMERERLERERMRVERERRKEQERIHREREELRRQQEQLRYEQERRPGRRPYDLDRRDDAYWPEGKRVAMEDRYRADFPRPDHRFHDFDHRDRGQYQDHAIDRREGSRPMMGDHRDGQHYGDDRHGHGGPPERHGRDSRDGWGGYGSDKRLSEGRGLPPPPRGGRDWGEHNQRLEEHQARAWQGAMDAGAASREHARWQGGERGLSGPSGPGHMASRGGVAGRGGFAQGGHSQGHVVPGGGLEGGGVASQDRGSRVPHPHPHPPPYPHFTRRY
Chain of UniProt Q9BUL9 (Q9BUL9 whole entry, looked up): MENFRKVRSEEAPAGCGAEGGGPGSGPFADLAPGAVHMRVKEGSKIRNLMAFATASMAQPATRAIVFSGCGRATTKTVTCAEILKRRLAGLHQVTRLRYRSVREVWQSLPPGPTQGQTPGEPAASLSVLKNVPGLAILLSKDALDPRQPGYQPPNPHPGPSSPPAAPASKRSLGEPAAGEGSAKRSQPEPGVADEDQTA
Chain of UniProt Q5VWQ0 (Q5VWQ0 whole entry, looked up): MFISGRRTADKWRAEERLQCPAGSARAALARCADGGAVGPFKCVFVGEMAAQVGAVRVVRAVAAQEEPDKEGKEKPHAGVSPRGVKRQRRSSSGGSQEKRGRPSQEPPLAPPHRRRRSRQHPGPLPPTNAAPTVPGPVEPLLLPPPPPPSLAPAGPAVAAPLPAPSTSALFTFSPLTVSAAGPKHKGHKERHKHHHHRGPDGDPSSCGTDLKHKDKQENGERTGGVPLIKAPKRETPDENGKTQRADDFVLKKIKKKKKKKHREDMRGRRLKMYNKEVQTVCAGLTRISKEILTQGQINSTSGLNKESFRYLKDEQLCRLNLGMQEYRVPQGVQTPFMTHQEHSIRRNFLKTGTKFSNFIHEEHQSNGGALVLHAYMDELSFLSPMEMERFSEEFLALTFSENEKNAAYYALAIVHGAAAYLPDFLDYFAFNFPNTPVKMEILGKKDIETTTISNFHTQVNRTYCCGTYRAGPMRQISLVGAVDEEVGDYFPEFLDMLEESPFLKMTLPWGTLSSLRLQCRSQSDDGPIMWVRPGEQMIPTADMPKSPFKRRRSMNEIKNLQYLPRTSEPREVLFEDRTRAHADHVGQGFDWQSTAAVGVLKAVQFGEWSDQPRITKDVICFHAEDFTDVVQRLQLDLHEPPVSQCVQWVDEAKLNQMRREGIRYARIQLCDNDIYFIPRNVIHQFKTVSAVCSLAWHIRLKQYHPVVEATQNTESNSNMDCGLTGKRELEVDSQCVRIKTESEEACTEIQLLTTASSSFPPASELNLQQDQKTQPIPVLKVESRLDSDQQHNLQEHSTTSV
Chain of UniProt Q9Y512 (Q9Y512 whole entry, looked up): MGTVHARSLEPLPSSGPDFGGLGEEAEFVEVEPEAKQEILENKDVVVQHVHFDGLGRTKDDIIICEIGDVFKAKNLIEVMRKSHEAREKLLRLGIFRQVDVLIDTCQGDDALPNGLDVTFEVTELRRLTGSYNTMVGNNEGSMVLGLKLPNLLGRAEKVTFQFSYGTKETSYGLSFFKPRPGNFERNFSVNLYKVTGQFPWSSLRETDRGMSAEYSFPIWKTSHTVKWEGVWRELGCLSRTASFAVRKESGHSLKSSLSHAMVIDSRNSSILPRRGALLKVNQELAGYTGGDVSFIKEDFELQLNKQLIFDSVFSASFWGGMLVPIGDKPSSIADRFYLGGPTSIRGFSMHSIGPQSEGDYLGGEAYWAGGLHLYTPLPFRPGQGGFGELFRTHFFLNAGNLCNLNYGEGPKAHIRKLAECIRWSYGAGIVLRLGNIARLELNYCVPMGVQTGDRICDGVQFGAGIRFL

Target	probe-labelled cysteine peptide fold change (10 µM)	probe-labelled cysteine peptide fold change (50 µM)
SLK_Q9H2G2_1138_DLQLQCEANVR (UniProt Q9H2G2)	0.0336	0.0461
SLC22A15_Q8IZD6_438_NVGLGTCSMFSR (UniProt Q8IZD6)	0.0942	-0.0742
RPL7A_P62424_182_MGVPYCIIK (UniProt P62424)	0.17	-0.0867
SAP30BP_Q9UHR5_127_CSNHLQDK (UniProt Q9UHR5)	-0.0884	-0.31
SEC63_Q9UGP8_671_EQTLISMPYHVCTLK (UniProt Q9UGP8)	0.235	0.336
RPS6_P62753_12_KLNISFPATGCQK (UniProt P62753)	0.00268	1.18
SART3_Q15020_182_DYICPNIWLEYGQYSVGGIGQK (UniProt Q15020)	0.208	0.164
RPAP1_Q9BWH6_185_GPSVGEVVPNVGPPEGAVTCETPTPR (UniProt Q9BWH6)	0.902	1.33
SAP30_O75446_184_AQLVEIVGCHFR (UniProt O75446)	0.0105	-0.181
RPL11_P62913_150_TGCIGAK (UniProt P62913)	-0.0968	-0.152
SCCPDH_Q8NBX0_238_WPISYCR (UniProt Q8NBX0)	-0.242	-1.65
SEPT5_Q99719_278_LYPWGIVEVENQAHCDFVK (UniProt Q99719)	0.194	0.135
RPS6KA3_P51812_436_EDIGVGSYSVCK<|>RPS6KA2_Q15349_429_EDIGVGSYSVCK (UniProt Q15349+P51812)	-0.569	-1.64
RTN3_O95197-3_42_SCSSSCAVHDLIFWR (UniProt O95197)	-2.02	-1.97
SDCCAG8_Q86SQ7_236_CEIEESQLK (UniProt Q86SQ7)	0.069	-0.322
SLC39A10_Q9ULF5_598_NYLCIEEEK (UniProt Q9ULF5)	-0.213	-0.202
RNH1_P13489_199_DSPCQLEALKLESCGVTSDNCR (UniProt P13489)	-0.339	-1.17
RSBN1_Q5VWQ0_318_DEQLCR (UniProt Q5VWQ0)	-0.206	-0.556
SAE1_Q9UBE0_134_VDTEDIEKKPESFFTQFDAVCLTCCSR (UniProt Q9UBE0)	-0.00481	-1.27
SMURF2_Q9HAU4_706_LFTIHQIDACTNNLPK (UniProt Q9HAU4)	-0.159	-0.59
SIN3B_O75182_1138_TLCETVHVHGLPVTR (UniProt O75182)	-0.165	0.0678
SAFB2_Q14151_672_ERLQLECQR (UniProt Q14151)	-0.167	-0.742

Target	probe-labelled cysteine peptide fold change (10 µM)	probe-labelled cysteine peptide fold change (50 µM)
RNF14_Q9UBS8_350_LTYHGVSPCK (UniProt Q9UBS8)	-0.0421	-0.206
RPUSD2_Q8IZ73_246_LLAENEDVVVVDKPSSIPVHPCGR (UniProt Q8IZ73)	-0.561	-1.57
SMYD5_Q6GMV2_136_LAATEQYHQVLCPGPSQDDPLHPLNK (UniProt Q6GMV2)	-0.0142	-0.404
RNF20_Q5VTR2_960_CNAAFGANDFHR (UniProt Q5VTR2)	0.279	0.358
SEMA4D_Q92854_370_PRPGACIDSEAR (UniProt Q92854)	-0.224	-1.22
RNH1_P13489_30_WAELLPLLQQCQVVR (UniProt P13489)	0.0863	0.0624
SEC63_Q9UGP8_295_NEPPLTCPYSLK (UniProt Q9UGP8)	-0.343	-1.34
SNRNP70_P08621_39_HHNQPYCGIAPYIR (UniProt P08621)	-0.0761	-0.168
SLPI_P03973_51+57_YKKPECQSDWQCPGK (UniProt P03973)	-0.847	-1.07
RPP25_Q9BUL9_70_AIVFSGCGR (UniProt Q9BUL9)	0.319	-0.143
SMYD3_Q9H7B4_261+263_DQYCFECDCFR (UniProt Q9H7B4)	-0.0235	-0.599
RNF214_Q8ND24_675_LVQPSELHPMACTHVLHK (UniProt Q8ND24)	0.0646	0.0132
SMCHD1_A6NHR9_444_YHPFLYDRETYPDDPCFPSK (UniProt A6NHR9)	-0.159	-0.206
SAE1_Q9UBE0_295_YCFSEMAPVCAVVGGILAQEIVK (UniProt Q9UBE0)	-0.252	0.0287
SLC9A3R1_O14745_206_IVEVNGVCMEGK (UniProt O14745)	0.165	-0.0744
SETD2_Q9BYW2_836_ISSNSFMNVHLESKPVICDSR (UniProt Q9BYW2)	0.115	0.0162
SEMA4A_Q9H3S1_547_GNPEWACASGPMSR (UniProt Q9H3S1)	-0.0882	-0.865
SLX4_Q8IY92_318_CLDEAEK (UniProt Q8IY92)	-0.0818	0.0245
RPS6_P62753_83_GHSCYRPR (UniProt P62753)	-0.077	0.137
SLC25A5_P05141_257_KGTDIMYTGTLDCWR (UniProt P05141)	-0.111	-0.203
RNF31_Q96EP0_473_LSAPLPSSCGDPEK (UniProt Q96EP0)	-0.208	0.0977
SEC63_Q9UGP8_295_KNEPPLTCPYSLK (UniProt Q9UGP8)	-0.404	-1.57

Target	probe-labelled cysteine peptide fold change (10 µM)	probe-labelled cysteine peptide fold change (50 µM)
SAMM50_Q9Y512_403_THFFLNAGNLCNLNYGEGPK (UniProt Q9Y512)	0.022	0.169
RNF214_Q8ND24_696_FWAQTNTNDTCPFCPTLK (UniProt Q8ND24)	0.35	1.12
SLITRK4_Q8IW52_661_HEGLGNPDCGSMQLQLR (UniProt Q8IW52)	-0.281	-0.498
SATB1_Q01826_173_IQLHSCPK (UniProt Q01826)	-0.0552	-0.188
RTN4IP1_Q8WWV3_130_DVSGVVMECGLDVK (UniProt Q8WWV3)	0.0949	0.461
SF1_Q15637_282_CGGAGHIASDCK (UniProt Q15637)	0.0635	-0.0325
RPS8_P62241_182_LLACIASRPGQCGR (UniProt P62241)	-0.207	-0.296
SLC25A5_P05141_257_GTDIMYTGTLDCWRK (UniProt P05141)	-0.0476	-0.127
SMNDC1_O75940_214_VGVGTCGIADKPMTQYQDTSK (UniProt O75940)	0.155	-0.732
SFSWAP_Q12872_307_CNRLEELMK (UniProt Q12872)	-0.382	-1.12
RPL11_P62913_21+25_KLCLNICVGESGDR (UniProt P62913)	-0.0801	-0.334
RPS6KA1_Q15418_432_ETIGVGSYSECKR (UniProt Q15418)	-1.06	-2.91
RNH1_P13489_323+330_SCSFTAACCSHFSSVLAQNR (UniProt P13489)	-0.0759	-0.562
SMC3_Q9UQE7_1134_CDPAPFYLFDEIDQALDAQHR (UniProt Q9UQE7)	0.416	0.52
SATB1_Q01826_91_GTMLPVFCVVEHYENAIEYDCKEEHAEFVLVR (UniProt Q01826)	-0.0836	-0.32
SLC25A28_Q96A46_49_GAGGGEAGACRPPVR (UniProt Q96A46)	-0.368	-0.406
SNRNP200_O75643_1278_VVSDRWLSCETQLPVSFR (UniProt O75643)	-0.0123	-0.0331
RPLP0_P05388_27_CFIVGADNVGSK (UniProt P05388)	0.0238	0.0907
RNPEP_Q9H4A4_69_CLEPEGAAELR (UniProt Q9H4A4)	0.063	0.0983
SCAF11_Q99590_506_KLENTGIEANVLCLESEISENILEK (UniProt Q99590)	-0.478	0.011
